The supplement of paper PMC12669032

What was measured:
Experiment in all cases: growth AUC relative to DMSO control (median of replicates) (fraction); higher = more growth (less inhibition), active = hit call of the paper
Settings in all cases: 20 µM; 24 h;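 active = AUC reduced over 20% with Padj below 0.05 in at least 2 of 3 replicates; inactive = otherwise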
Akkermansia muciniphila = tested on: Akkermansia muciniphila
Procedure, shortened: (§1)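 Hourly OD600 readings over 24 h tracked anaerobic gut bacterial monocultures grown at 37 °C in mGAM from OD600 0.05 with 20 µM compound (1% DMSO). After the minimum OD was set to 0, area under the growth curve was normalised to the plate median of solvent-only wells, or to row and column medians on the industrial chemical plate. Values are medians of three biological replicates grown on separate days.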

Bacteroides caccae = tested on: Bacteroides caccae
Procedure, shortened: as §1

Bacteroides clarus = tested on: Bacteroides clarus
Procedure, shortened: as §1

Bacteroides dorei = tested on: Bacteroides dorei
Procedure, shortened: as §1

Bacteroides stercoris = tested on: Bacteroides stercoris
Procedure, shortened: as §1

[1] = tested on: Bacteroides thetaiotaomicron
Procedure, shortened: as §1

Bacteroides uniformis = tested on: Bacteroides uniformis
Procedure, shortened: as §1

[2] = tested on: Bifidobacterium longum subsp. longum
Procedure, shortened: as §1

Clostridium difficile = tested on: Clostridium difficile
Procedure, shortened: as §1

Collinsella aerofaciens = tested on: Collinsella aerofaciens
Procedure, shortened: as §1

Measured: growth AUC

COP(=S)(OC)SCC(=O)N(c1ccc(Cl)cc1)C(C)C
inactive: Akkermansia muciniphila 0.942 | Bacteroides caccae 0.983 | Bacteroides clarus 0.965 | Bacteroides dorei 0.965 | Bacteroides stercoris 1.03 | [1] 0.929 | Bacteroides uniformis 0.912 | [2] 1.02 | Clostridium difficile 1.01 | Collinsella aerofaciens 0.993

CC(C)(O)C(Cl)(Cl)Cl.CC(C)(O)C(Cl)(Cl)Cl.O
inactive: Akkermansia muciniphila 1.08 | Bacteroides caccae 1.01 | Bacteroides clarus 1 | Bacteroides dorei 0.973 | Bacteroides stercoris 1.12 | [1] 1.05 | Bacteroides uniformis 1.02 | [2] 0.917 | Clostridium difficile 1.03 | Collinsella aerofaciens 0.999

CC1=C(C(=O)Nc2ccccc2)S(=O)(=O)CCO1
inactive: Akkermansia muciniphila 0.915 | Bacteroides caccae 0.983 | Bacteroides clarus 0.976 | Bacteroides dorei 0.977 | Bacteroides stercoris 1.02 | [1] 0.994 | Bacteroides uniformis 0.981 | [2] 0.944 | Clostridium difficile 0.973 | Collinsella aerofaciens 1.02

COC(=O)C(Cl)Cl
inactive: Akkermansia muciniphila 1 | Bacteroides caccae 0.968 | Bacteroides clarus 0.992 | Bacteroides dorei 1 | Bacteroides stercoris 1.06 | [1] 1.02 | Bacteroides uniformis 0.971 | [2] 0.957 | Clostridium difficile 0.997 | Collinsella aerofaciens 0.991

CCOP(=S)(OCC)SCn1c(=O)oc2cc(Cl)ccc21
inactive: Akkermansia muciniphila 0.99 | Bacteroides caccae 0.921 | Bacteroides clarus 0.94 | Bacteroides dorei 0.936 | Bacteroides stercoris 0.831 | [1] 0.945 | Bacteroides uniformis 0.927 | [2] 0.943 | Clostridium difficile 0.978 | Collinsella aerofaciens 0.991

CC(C)=CC1C(C(=O)OCc2cccc(Oc3ccccc3)c2)C1(C)C (mixture of isomers)
inactive: Akkermansia muciniphila 1.21 | Bacteroides caccae 0.961 | Bacteroides clarus 0.994 | Bacteroides dorei 0.917 | Bacteroides stercoris 1.01 | [1] 1 | Bacteroides uniformis 0.991 | [2] 0.864 | Clostridium difficile 1.02 | Collinsella aerofaciens 0.914

O=C(O)COc1ccc(Cl)cc1Cl
inactive: Akkermansia muciniphila 0.866 | Bacteroides caccae 1.03 | Bacteroides clarus 0.979 | Bacteroides dorei 0.996 | Bacteroides stercoris 0.986 | [1] 1 | Bacteroides uniformis 0.998 | [2] 1 | Clostridium difficile 1.02 | Collinsella aerofaciens 0.988

COC(=O)c1sccc1S(=O)(=O)NC(=O)Nc1nc(C)nc(OC)n1
inactive: Akkermansia muciniphila 1.13 | Bacteroides caccae 0.932 | Bacteroides clarus 0.994 | Bacteroides dorei 0.875 | Bacteroides stercoris 0.961 | [1] 0.924 | Bacteroides uniformis 1.03 | [2] 1.09 | Clostridium difficile 0.944 | Collinsella aerofaciens 0.898

O=C(NC(=O)c1ccccc1Cl)Nc1ccc(OC(F)(F)F)cc1
inactive: Akkermansia muciniphila 1.06 | Bacteroides caccae 0.915 | Bacteroides clarus 0.964 | Bacteroides dorei 0.927 | Bacteroides stercoris 0.802 | [1] 0.962 | Bacteroides uniformis 1.01 | [2] 0.986 | Clostridium difficile 0.946 | Collinsella aerofaciens 0.937

CC(C)C1(C)N=C(c2ncccc2C(=O)O)NC1=O (stereo not given)
inactive: Akkermansia muciniphila 0.976 | Bacteroides caccae 0.918 | Bacteroides clarus 1.01 | Bacteroides dorei 0.761 | Bacteroides stercoris 1.17 | [1] 0.974 | Bacteroides uniformis 1.02 | [2] 1 | Clostridium difficile 0.991 | Collinsella aerofaciens 0.978

CN(C)C(CSC(N)=O)CSC(N)=O.Cl
inactive: Akkermansia muciniphila 1.13 | Bacteroides caccae 0.993 | Bacteroides clarus 1.04 | Bacteroides dorei 1.08 | Bacteroides stercoris 1.02 | [1] 1.06 | Bacteroides uniformis 1.15 | [2] 1.05 | Clostridium difficile 1 | Collinsella aerofaciens 1.03

O=c1oc2ccccc2c(O)c1C1CC(c2ccc(-c3ccccc3)cc2)Cc2ccccc21 (stereo not given)
inactive: Akkermansia muciniphila 0.831 | Bacteroides caccae 0.895 | Bacteroides dorei 0.904 | Bacteroides uniformis 0.858 | [2] 0.886 | Clostridium difficile 0.803 | Collinsella aerofaciens 0.975
active: Bacteroides clarus 0.66 | Bacteroides stercoris 0.00795 | [1] 0.76

CC(C)NC(=O)N1CC(=O)N(c2cc(Cl)cc(Cl)c2)C1=O
inactive: Akkermansia muciniphila 0.919 | Bacteroides caccae 0.969 | Bacteroides clarus 0.989 | Bacteroides dorei 1.01 | Bacteroides stercoris 1.1 | [1] 1.01 | Bacteroides uniformis 0.967 | [2] 1.01 | Clostridium difficile 1.04 | Collinsella aerofaciens 1.05

COc1ccc(/C(=C/C(=O)N2CCOCC2)c2ccc(Cl)cc2)cc1OC
inactive: Akkermansia muciniphila 1.1 | Bacteroides caccae 0.962 | Bacteroides clarus 1 | Bacteroides dorei 0.93 | Bacteroides stercoris 1.33 | [1] 0.978 | Bacteroides uniformis 0.954 | [2] 1.04 | Clostridium difficile 0.932 | Collinsella aerofaciens 0.93

N#Cc1cc(Br)c(O)c(Br)c1
inactive: Akkermansia muciniphila 1.11 | Bacteroides caccae 0.896 | Bacteroides clarus 0.951 | Bacteroides dorei 0.924 | Bacteroides stercoris 0.875 | [1] 0.997 | Bacteroides uniformis 0.988 | [2] 1.05 | Clostridium difficile 0.98 | Collinsella aerofaciens 0.968

CCCN(CC)CC1COC2(CCC(C(C)(C)C)CC2)O1 (stereo not given)
inactive: Akkermansia muciniphila 0.871 | Bacteroides caccae 0.99 | Bacteroides clarus 0.952 | Bacteroides dorei 1.07 | Bacteroides stercoris 0.87 | [1] 1.02 | Bacteroides uniformis 1.04 | [2] 0.79 | Clostridium difficile 0.985 | Collinsella aerofaciens 0.981

O=C1C2(Cl)C3(Cl)C4(Cl)C(Cl)(Cl)C5(Cl)C3(Cl)C1(Cl)C5(Cl)C24Cl (stereo not given)
inactive: Akkermansia muciniphila 0.849
active: Bacteroides caccae 0.0318 | Bacteroides clarus 0.02 | Bacteroides dorei 0.0186 | Bacteroides stercoris 0.00866 | [1] 0.0105 | Bacteroides uniformis 0.0112 | [2] 0.28 | Clostridium difficile 0.0161 | Collinsella aerofaciens 0.0984

CCOP(=S)(OCC)Oc1cc(Cl)c(SC)cc1Cl
inactive: Akkermansia muciniphila 1.01 | Bacteroides caccae 0.997 | Bacteroides clarus 0.979 | Bacteroides dorei 0.999 | Bacteroides stercoris 1.11 | [1] 0.992 | Bacteroides uniformis 0.989 | [2] 0.981 | Clostridium difficile 1.05 | Collinsella aerofaciens 1.01

N#Cc1nn(-c2c(Cl)cc(C(F)(F)F)cc2Cl)c(N)c1C(F)(F)F
inactive: Akkermansia muciniphila 1.08 | Bacteroides caccae 0.898 | Bacteroides dorei 0.773 | Bacteroides stercoris 0.626 | [1] 1.01 | Bacteroides uniformis 0.97 | [2] 0.858 | Collinsella aerofaciens 0.967
active: Bacteroides clarus 0.741 | Clostridium difficile 0.609

COC(=O)c1ccccc1CS(=O)(=O)NC(=O)Nc1nc(OC)cc(OC)n1
inactive: Akkermansia muciniphila 0.94 | Bacteroides caccae 1.02 | Bacteroides clarus 0.972 | Bacteroides dorei 0.985 | Bacteroides stercoris 0.969 | [1] 1.02 | Bacteroides uniformis 1.01 | [2] 1.05 | Clostridium difficile 1.02 | Collinsella aerofaciens 0.956

O=[N+]([O-])c1ccc2ccc3cccc4ccc1c2c34
inactive: Akkermansia muciniphila 0.948 | Bacteroides dorei 0.851 | Bacteroides uniformis 0.877 | [2] 1.3 | Clostridium difficile 0.913 | Collinsella aerofaciens 0.983
active: Bacteroides caccae 0.59 | Bacteroides clarus 0.783 | Bacteroides stercoris 0.179 | [1] 0.737

CCCOc1nn(C(=O)[N-]S(=O)(=O)c2ccccc2C(=O)OC)c(=O)n1C.[Na+]
inactive: Akkermansia muciniphila 0.978 | Bacteroides caccae 1.02 | Bacteroides clarus 0.979 | Bacteroides dorei 1.02 | Bacteroides stercoris 1.13 | [1] 0.992 | Bacteroides uniformis 0.972 | [2] 1.01 | Clostridium difficile 0.994 | Collinsella aerofaciens 1.02

c1coc(-c2nc3ccccc3[nH]2)c1
inactive: Akkermansia muciniphila 1.03 | Bacteroides caccae 0.937 | Bacteroides clarus 1 | Bacteroides dorei 0.919 | Bacteroides stercoris 1.17 | [1] 0.96 | Bacteroides uniformis 0.968 | [2] 1.04 | Clostridium difficile 0.971 | Collinsella aerofaciens 0.945

CNC(=O)Oc1cc(C)c(SC)c(C)c1
inactive: Akkermansia muciniphila 1.07 | Bacteroides caccae 0.934 | Bacteroides clarus 1 | Bacteroides dorei 0.971 | Bacteroides stercoris 0.912 | [1] 1.01 | Bacteroides uniformis 0.989 | [2] 1.34 | Clostridium difficile 1.01 | Collinsella aerofaciens 0.934

ClCC(Br)CBr (stereo not given)
inactive: Akkermansia muciniphila 0.997 | Bacteroides caccae 1.04 | Bacteroides clarus 0.981 | Bacteroides dorei 0.974 | Bacteroides stercoris 0.996 | [1] 1 | Bacteroides uniformis 0.957 | [2] 1 | Clostridium difficile 1 | Collinsella aerofaciens 0.992

CCc1cccc(CC)c1N(COC)C(=O)CCl
inactive: Akkermansia muciniphila 0.942 | Bacteroides caccae 1 | Bacteroides clarus 0.991 | Bacteroides dorei 0.949 | Bacteroides stercoris 1.08 | [1] 0.957 | Bacteroides uniformis 0.985 | [2] 1 | Clostridium difficile 0.974 | Collinsella aerofaciens 0.989
